Assay outcomes from PubChem BioAssay.
This is a sample that favours compounds with a hit; in the whole collection about 4.8% have one here.
DAX1 inh-1 – blocks DAX1 repression of SF-1 activated StAR promoter; HEK293T StAR-luciferase reporter, SF-1/DAX-1 repression relief; inhibition, % at 6.8 µM; AID 652010; 1.1% of 370,000 active;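 active = inhibition above the mean over all tested compounds plus 3 SD, cut at about 3.6% in these data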;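 note: 0% = DAX-1 cells with DMSO and 100% = cells lacking DAX-1 with DMSO; higher inhibition means more luminescence from relief of DAX-1 repression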
hcDAF-12 act – H. contortus DAF-12 activation, primary screen; HEK293 hcDAF-12 lit1-tk-luc reporter, luminescence; 0% DMSO, 100% Δ7-dafachronic acid; 1.4% of 370,000 active; activation, % at 6.8 µM; AID 652067;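 active = activation above the mean of all tested compounds plus 3 SD, cut at about 5.5% in these data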;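 note: 100% = response to 3 µM Δ7-dafachronic acid high control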
SMARCA2 act – increases SMARCA2 function in MMTV reporter cells | MG213 cells, MMTV-luciferase reporter, dexamethasone, overnight | activation, % at 9.1 µM | 1% of 370,000 active | AID 652017; in the data active = activation above about 7.8%;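 note: 0% = vehicle wells and 100% = reference activator wells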
DAX1 inh-2 – inhibits human nuclear receptor DAX1; HEK293 Gal4-DAX1 luciferase reporter, luminescence; inhibition, % at 6.75 µM; 0.99% of 340,000 active;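 active = inhibition above the mean over all tested compounds plus 3 SD, cut at about 4.2% in these data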;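 note: 0% = DAX1-transfected cells with DMSO and 100% = empty-vector control cells with DMSO; inhibition shows as a rise in luminescence from relieved DAX1 repression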
Target sequence (P51843 207-470 limits assumed): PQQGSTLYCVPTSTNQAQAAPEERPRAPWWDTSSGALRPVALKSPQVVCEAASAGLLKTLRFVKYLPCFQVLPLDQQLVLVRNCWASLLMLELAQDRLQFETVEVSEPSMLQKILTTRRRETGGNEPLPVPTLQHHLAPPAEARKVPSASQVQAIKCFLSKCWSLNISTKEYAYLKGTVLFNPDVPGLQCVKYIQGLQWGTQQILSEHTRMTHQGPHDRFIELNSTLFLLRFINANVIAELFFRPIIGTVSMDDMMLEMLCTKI
ssDAF-12 act – activators of S. stercoralis DAF-12 nuclear receptor; 1% of 370,000 active; HEK293 ssDAF-12/GRIP1 lit1-tk-luc reporter, luminescence; % of 3 µM dafachronic acid response; AID 652126; activation, % at 6.8 µM;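 active = activation above the mean over all tested compounds plus 3 SD, cut at about 0.9% in these data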;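 note: 0% = DMSO-only wells and 100% = 3 µM delta7-dafachronic acid wells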
hgDAF12 agonist – agonists of H. glycines DAF-12 nuclear receptor; HEK293 GAL4-hgDAF12 UAS-luciferase reporter, agonist luminescence; normalized to butyrate control; activation, % at 6.8 µM; 1.8% of 370,000 active;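 active = activation above a cutoff set at the mean of all screened compounds plus 3 SD, cut at about 10% in these data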;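 note: 0% = DMSO wells and 100% = sodium butyrate wells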
* hit, by the source's call; / = not tested or not shown.

SMILES	DAX1 inh-1	hcDAF-12 act	SMARCA2 act	DAX1 inh-2	ssDAF-12 act	hgDAF12 agonist
CN1CCN(c2cnn(-c3ccccc3)c(=O)c2Br)CC1	1	0	-2	0	-1	3
COc1ccc2nc(SCC(=O)N3CCNC3=O)[nH]c2c1	3	2	2	2	-1	11*
CCc1ccc(-c2csc(-c3c[nH]c4ccccc34)n2)cc1	1	6.2*	1	1	0	8
O=C(/C=C/c1ccco1)NC(=S)Nc1ccccn1	2	0	6	5.9*	0	8
CC(NC(=O)C(=O)N/N=C\c1cccc([N+](=O)[O-])c1)c1ccccc1 (configuration not stated)	0	0	4	5.0*	-1	0
COc1cccc(/C=N/NC(=O)CC2C(=O)NN=C2C)c1O (configuration not stated)	0	-1	-1	1	-1	-2
CC(=O)Nc1ccc(NC(=O)C(=O)c2cn(CC(=O)N3CCCCC3)c3ccccc23)cc1	-1	-1	-3	-1	-1	-2
CCNCc1cc(OCC)c(OCC(=O)NCCc2ccccc2)cc1Cl	0	-1	-3	2	-1	-1
Clc1ccc2oc(-c3ccccc3)nc2c1	1	1	3	0	0	4
Cc1ccc2nc(-c3ccc(SCC(=O)Nc4nc(C)cs4)nc3)[nH]c2c1	2	5	7	2	0	8
COc1ccc(NC(=S)N2CCN(Cc3cccc(F)c3)CC2)c(OC)c1	0	0	-2	5.0*	-2	-1
O=C(Nc1ccc(F)cc1)c1cccc2c1C(=O)N(CC1CCCO1)C2 (configuration not stated)	2	-4	-1	4.2*	-1	1
FC(F)Oc1ccccc1/C=N/n1cnc2ccccc21	0	3	4	0	-1	11*
CC1CCC(NC(=O)C2CCN(c3cnccn3)CC2)CC1 (configuration not stated)	0	-1	-1	7.1*	-1	0
COc1ccc(S(=O)(=O)N(C(=O)C(C)C)c2ccc3oc(=O)sc3c2)cc1	-1	0	4	1	-1	-3
O=C(O)C(NC(=O)c1ccccc1)=C(Cl)Cl	1	-1	2	0	-1	0
CCOC(=O)N1CCC(NC(=O)c2cc(-c3ccc(F)cc3)[nH]c2C)CC1	-1	-1	-1	-1	-2	-1
CC(/C=C/c1ccccc1)=N/O	0	2	0	0	-1	-1
COCCNC(=O)CN(C(=O)Cn1nnc2ccccc21)c1ccc(C)cc1	1	1	-3	4.5*	0	-3
COc1ccc(C(=O)Nc2ccc3[nH]ccc3c2)cc1	3	9.5*	5	-7	2.5*	16*
CN(C)c1ccc(N=Nc2cccc(F)c2)cc1	3	5.6*	5	1	1.4*	11*
CC(C)(C)C(=O)Nc1nc2c(s1)CN(Cc1ccccc1)CC2	2	2	7	0	0	11*
C(=N\Nc1nc(-c2ccccc2)cs1)/c1ccncc1	1	0	4	2	-1	0
Cc1c(Cc2ccccc2)c(=O)oc2c(C)c(OCc3nn[nH]n3)ccc12	0	-1	2	5.3*	-1	-2
CC(C)c1ccc2oc(-c3ccc(NC(=O)c4ncn[nH]4)cc3)nc2c1	4.0*	1	0	0	-1	7
CCCCNC(=S)N(CCN(CC)CC)Cc1cc2cc3c(cc2[nH]c1=O)OCO3	0	-2	0	-2	-1	-1
COc1ccc(NC(=O)c2cc3ccccc3oc2=O)c(OC)c1	1	5	8	2	0	11*
CC(C)(C)C1(C)OC(C(=O)NC2CCCCC2)C(C(=O)NC2CCCCC2)O1 (configuration not stated)	1	-1	1	0	-1	0
Nc1cc2ccccc2oc1=O	0	3	0	0	0	1
Cc1csc(NC(=O)c2sccc2C)n1	2	5	4	3	0	12*
